# Unmarked numbers belong to inactive results. Activity calls are given as the source filed them. No rule for the calls is given here.
# Test system: HIV-1 nucleocapsid protein NCp7 (binding to TG oligonucleotide)
# Test: HIV Nucleocapsid (AID 346);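 also: potency is for inhibitors that block NC binding and lower polarization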
# Conditions: HIV-1 NC / fluorescein-TGTGTGTG probe, fluorescence polarization
# How it was run: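 NCp7 100 nM + fluorescein TG4xF 10 nM; Hepes pH 7.5/250mM NaCl/1uM ZnCl2/0.004% PEG 20000; 1 hr RT; FP, 45 s exposure; oligo-only wells as negative control.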
# Potency is read from the fitted curve at half-maximal effect.
row,Structure (SMILES),Potency
1,O=c1c(-c2ccc(F)cc2)nc2cnc(N3CCNCC3)nc2n1Cc1cccs1,> 20 µM
2,CN(Cc1ccco1)c1ncnc2ccc(-c3ccccc3C(F)(F)F)cc12,> 20 µM
3,COc1ccc(C(=O)N2CCC3(CCN(C(=O)Nc4cccc(F)c4)CC3)CC2)cc1,> 20 µM
4,COCCn1c(=O)cnc2cnc(OC)nc21,> 20 µM
5,COc1ccc(C(=O)N2CCC3(CC2)CCN(c2ccccn2)CC3)cc1,> 20 µM
6,CN(C)c1ncc2nc(-c3ccccc3)c(=O)n(C3CC3)c2n1,> 20 µM
7,O=S(=O)(c1ccccc1)N1CCC2(CC1)CN(c1ccccn1)C2,> 20 µM
8,COCCNc1ncncc1-c1ccccc1OC,> 20 µM
9,O=C(c1ccncc1)N1CCC2(CCCN(C(c3ccccc3)c3ccccc3)C2)CC1,> 20 µM
10,COc1cccc(-c2cncnc2NCCN2CCOCC2)c1,> 20 µM
11,Cc1noc(C)c1C(=O)N1CCC2(CC1)CCN(c1ccncc1)CC2,> 20 µM
12,COc1ccccc1CNc1nc(-c2ccccc2CN(C)C)nc2ccccc12,> 20 µM
13,CN(C)Cc1ccccc1-c1ccc2ncnc(N(C)C)c2c1,> 20 µM
14,O=C(c1ccncc1)N1CCC[C@@]2(CCN(c3ccccc3)C2)C1,> 20 µM
15,CN(C)c1ncc2nc(-c3cccs3)c(=O)n(-c3ccccc3)c2n1,> 4 µM
16,COc1cccc(Cn2c(=O)c(-c3ccccc3)nc3cnc(N4CCNCC4)nc32)c1,> 20 µM
17,O=c1c(-c2ccccc2)nc2cnc(N3CCNCC3)nc2n1Cc1cccs1,> 20 µM
18,O=c1cnc2cnc(N3CCOCC3)nc2n1Cc1ccc(F)cc1,20.6 µM
19,CS(=O)(=O)Nc1cccc(-c2ccc3ncnc(NCc4cccnc4)c3c2)c1,> 20 µM
20,O=C(Nc1cccc(F)c1)N1CC[C@@]2(CCCN(C(=O)c3ccco3)C2)C1,> 20 µM
21,O=C(c1ccco1)N1CCC2(CC1)CCN(c1ccc(-c3ccccc3)cc1)CC2,> 20 µM
22,CS(=O)(=O)Nc1cccc(-c2cc(NCc3cccs3)ncn2)c1,> 20 µM
23,Cn1cc(-c2nc3cnc(N4CCNCC4)nc3n(C3CC3)c2=O)c2ccccc21,> 20 µM
24,CN1CCN(c2ncc3nc(-c4ccc(Cl)cc4)c(=O)n(CCC#N)c3n2)CC1,> 20 µM

row,Structure (SMILES),Potency
1,CN(C)c1ncc2nc(-c3ccc(F)cc3)c(=O)n(Cc3cccs3)c2n1,> 20 µM
2,CC(=O)NCCNc1nc(-c2ccccc2C)nc2ccccc12,> 20 µM
3,Cc1noc(C)c1-c1cncnc1N(C)Cc1ccco1,> 20 µM
4,CCNc1ncc2ncc(=O)n(C)c2n1,> 20 µM
5,O=C(c1ccncc1)N1CCC2(CC1)CCN(c1ccccn1)CC2,> 20 µM
6,Cc1noc(C)c1-c1nccc(-n2ccnc2)n1,> 20 µM
7,COc1ccccc1-c1cc(Nc2ccn[nH]2)ncn1,> 20 µM
8,O=c1c(CCc2ccccc2)nc2cnc(N3CCNCC3)nc2n1-c1ccccc1,> 20 µM
9,Cc1nc2cncnc2n(Cc2ccc(F)cc2)c1=O,> 20 µM
10,Cc1nc2cnc(N3CCNCC3)nc2n(C2CC2)c1=O,> 20 µM
11,CN(C)c1ncc2ncc(=O)n(C3CC3)c2n1,> 20 µM
12,c1ccc(CNc2ncnc3ccc(-c4ccc5c(c4)OCO5)cc23)cc1,> 20 µM
13,COc1ccccc1CN1CCCC2(CCN(C(=O)c3csnn3)CC2)C1,> 20 µM
14,COc1ccc(C(=O)N2CCC3(CCCN(Cc4ccc(C#N)cc4)C3)CC2)cc1,> 20 µM
15,CC(=O)N1CCC2(CC1)CN(c1ccncc1)C2,> 20 µM
16,COc1ccccc1-c1nc(NCc2cnc(C)cn2)c2ccccc2n1,> 20 µM
17,COc1ccc2[nH]cc(CCNc3ccnc(-c4ccccc4Cl)n3)c2c1,> 20 µM
18,CC(=O)NCCNc1ncnc2ccc(-c3ccccc3C#N)cc12,> 20 µM
19,COCCn1c(=O)c(-c2cn(C)c3ccccc23)nc2cnc(OCc3ccccc3)nc21,> 20 µM
20,Cc1cccc(CNc2ncncc2-c2ccccc2Cl)c1,> 20 µM
21,O=C(c1ccco1)N1CCC2(CC1)CN(c1ccc(-c3ccccc3)cc1)C2,> 20 µM
22,COC(=O)N1CCC2(CCCN(C(=O)Nc3ccccc3)C2)CC1,> 20 µM
23,Clc1ccccc1-c1nc(Nc2ccncc2)c2ccccc2n1,> 20 µM
24,O=C(c1cc(C(F)(F)F)cc(C(F)(F)F)c1)N1CCC2(CCCN(c3ncccn3)C2)CC1,> 20 µM

row,Structure (SMILES),Potency
1,O=c1cnc2cnc(N3CCOCC3)nc2n1Cc1cccs1,> 20 µM
2,N#Cc1cccc(NC(=O)N2CC3(CCN(C(=O)c4cc(C(F)(F)F)cc(C(F)(F)F)c4)CC3)C2)c1,> 20 µM
3,CN(C)C(=O)c1ccc(-c2nc(Nc3ccccc3)c3ccccc3n2)cc1,> 20 µM
4,COc1cccc(Cn2c(=O)c(-c3ccc(F)cc3)nc3cnc(OC)nc32)c1,> 20 µM
5,COc1ccc(-c2nc3cnc(OC)nc3n(Cc3cccs3)c2=O)cc1,> 20 µM
6,c1ccc2c(Nc3ccncc3)nc(-c3ccc4c(c3)OCO4)nc2c1,> 20 µM
7,N#Cc1cccc(NC(=O)N2CCCC3(CCN(S(=O)(=O)c4ccccc4)CC3)C2)c1,> 20 µM
8,CN1CCN(c2ncc3nc(-c4ccccc4)c(=O)n(Cc4cccs4)c3n2)CC1,> 20 µM
9,CCNc1ncc2nc(-c3ccc(OC)cc3)c(=O)n(Cc3cccc(OC)c3)c2n1,4.61 µM (active)
10,Clc1ccccc1-c1nccc(NCc2cccs2)n1,> 20 µM
11,O=C(c1ccco1)N1CCC2(CC1)CN(Cc1cc(C(F)(F)F)cc(C(F)(F)F)c1)C2,> 20 µM
12,Clc1ccccc1-c1ccc2ncnc(N3CCNCC3)c2c1,> 20 µM
13,Cc1cnc(CNc2ccnc(-c3ccccc3C(F)(F)F)n2)cn1,> 20 µM
14,Cc1ccccc1-c1cc(Nc2ccc(F)cc2)ncn1,> 20 µM
15,O=C(c1cnccn1)N1CCC2(CCCN(c3ncccn3)C2)CC1,> 20 µM
16,CNc1ncnc2ccc(-c3cccc(OC)c3)cc12,> 20 µM
17,CN(C)C(=O)c1ccc(-c2ccc3ncnc(NCc4cccnc4)c3c2)cc1,> 20 µM
18,O=C(c1ccco1)N1CCC2(CC1)CCN(c1ccccc1)CC2,> 20 µM
19,CS(=O)(=O)Nc1cccc(-c2nccc(NCc3cccs3)n2)c1,> 20 µM
20,O=C(c1cc(C(F)(F)F)cc(C(F)(F)F)c1)N1CCC2(CC1)CN(Cc1ccncc1)C2,> 20 µM
21,Cc1noc(C)c1-c1cc(NCCN2CCOCC2)ncn1,> 20 µM
22,COCCn1c(=O)c(-c2cccs2)nc2cnc(Oc3cccc(Cl)c3)nc21,> 20 µM
23,N#CCCn1c(=O)c(-c2ccc(F)cc2)nc2cnc(Oc3ccccc3)nc21,> 20 µM
24,O=C(c1cccc(F)c1)N1CCC2(CCN(Cc3ccccc3)CC2)CC1,> 20 µM

row,Structure (SMILES),Potency
1,Cc1nc2cnc(N(C)C)nc2n(C[C@H]2CCCO2)c1=O,> 20 µM
2,O=C(c1cccc(F)c1)N1CCC[C@@]2(CCN(C(c3ccccc3)c3ccccc3)C2)C1,> 20 µM
3,COc1cccc(Nc2ncc3nc(C)c(=O)n(Cc4cccs4)c3n2)c1,> 4 µM
4,COc1cccc(Nc2ncc3nc(-c4ccc(F)cc4)c(=O)n(C)c3n2)c1,> 4 µM
5,Cc1ccccc1-c1cc(N2CCNCC2)ncn1,> 20 µM
6,O=C(c1cccc(F)c1)N1CCC[C@@]2(CCN(c3ccncc3)C2)C1,> 20 µM
7,COC(=O)N1CCC2(CCN(Cc3cc(C(F)(F)F)cc(C(F)(F)F)c3)CC2)CC1,> 20 µM
8,COc1ccc(Oc2ncc3nc(-c4ccc(OC)cc4)c(=O)n(Cc4cccs4)c3n2)cc1,> 20 µM
9,CCNc1ncc2nc(-c3ccc(F)cc3)c(=O)n(-c3ccccc3)c2n1,> 20 µM
10,COCCNc1nc(-c2c(C)noc2C)nc2ccccc12,> 20 µM
11,CN1CCN(c2ncc3ncc(=O)n(C[C@H]4CCCO4)c3n2)CC1,> 20 µM
12,Cc1ccccc1-c1cc(N(C)C)ncn1,> 20 µM
13,CN(C)Cc1ccccc1-c1nc(N(C)C)c2ccccc2n1,> 20 µM
14,COc1ncc2nc(-c3cccs3)c(=O)n(Cc3cccs3)c2n1,> 20 µM
15,O=c1c(-c2cccc(Cl)c2)nc2cncnc2n1Cc1ccccc1,> 20 µM
16,c1ccc(-c2ccc(N3CCCC4(CCNCC4)C3)cc2)cc1,> 20 µM
17,CNc1cc(-c2ccccc2C)ncn1,> 20 µM
18,COc1ccccc1CN1CC2(CCN(C(=O)c3ccncc3)CC2)C1,> 20 µM
19,Cn1cccc1C(=O)N1CCC2(CCN(Cc3ccccc3)CC2)CC1,> 20 µM
20,Cn1c(=O)c(CCc2ccccc2)nc2cncnc21,> 20 µM
21,O=C(Nc1cccc(F)c1)N1CCC2(CC1)CCN(C(=O)c1cnccn1)CC2,> 20 µM
22,O=C(c1cnccn1)N1CCC2(CCCN(Cc3nccs3)C2)CC1,> 20 µM
23,O=C(Nc1ccccc1)N1CCC2(CC1)CCN(C(=O)c1cnccn1)CC2,> 20 µM
24,CC(=O)N1CCC2(CC1)CN(c1cccc(-c3ccccc3)c1)C2,> 20 µM

row,Structure (SMILES),Potency
1,N#CCCn1c(=O)c(-c2ccccc2)nc2cnc(Oc3cccc(Cl)c3)nc21,> 20 µM
2,O=C(Oc1ccccc1)N1CCC[C@@]2(CCN(c3ccccn3)C2)C1,> 20 µM
3,O=C(Nc1cccc(F)c1)N1CCCC2(CCN(C(=O)c3cccc(F)c3)CC2)C1,> 20 µM
4,COc1cccc(-c2nccc(NC3CCNCC3)n2)c1,> 20 µM
5,COCCn1c(=O)c(-c2cc(F)cc(F)c2)nc2cnc(N3CCOCC3)nc21,> 20 µM
6,COc1cccc(Cn2c(=O)c(-c3cc(F)cc(F)c3)nc3cnc(N4CCNCC4)nc32)c1,> 20 µM
7,Cc1ccccc1-c1ccc2ncnc(NCCN3CCOCC3)c2c1,> 20 µM
8,CCNc1ncc2nc(CCc3ccccc3)c(=O)n(CCC#N)c2n1,> 20 µM
9,Cc1noc(C)c1C(=O)N1CCC2(CCCN(c3ccccc3)C2)CC1,> 20 µM
10,O=C(c1csnn1)N1CCC2(CC1)CCN(c1ccncc1)CC2,> 20 µM
11,CC(=O)N1CCC2(CCCN(C(=O)Nc3cccc(F)c3)C2)CC1,> 20 µM
12,COc1ccccc1CN1CC[C@@]2(CCCN(C(C)=O)C2)C1,> 20 µM
13,Cc1noc(C)c1-c1ccc2ncnc(N(C)C)c2c1,> 20 µM
14,COCCNc1ccnc(-c2ccccc2C(F)(F)F)n1,> 20 µM
15,CN(Cc1ccco1)c1ccnc(-c2cccc(NS(C)(=O)=O)c2)n1,> 20 µM
16,CN(Cc1ccco1)c1cc(-c2cccc(C#N)c2)ncn1,> 20 µM
17,COc1ccc(Oc2ncc3nc(-c4ccc(Cl)cc4)c(=O)n(C)c3n2)cc1,> 20 µM
18,O=C(Nc1cccc(F)c1)N1CCCC2(CCN(C(=O)c3ccco3)CC2)C1,> 20 µM
19,COCCn1c(=O)c(-c2ccc(Cl)cc2)nc2cncnc21,> 20 µM
20,COc1ccc(-n2c(=O)c(-c3cccs3)nc3cncnc32)cc1,> 20 µM
21,O=S(=O)(c1ccccc1)N1CCC2(CCCN(C(c3ccccc3)c3ccccc3)C2)CC1,> 20 µM
22,Cc1noc(C)c1-c1cncnc1NCc1ccccc1,> 20 µM
23,CN(C)c1ncc2nc(-c3cc(F)cc(F)c3)c(=O)n(C[C@H]3CCCO3)c2n1,> 20 µM
24,CS(=O)(=O)N1CCC2(CCCN(c3ccccn3)C2)CC1,> 20 µM

# From PubChem BioAssay (NCATS)
